Screens: PubChem, several laboratories
AHR act – AHR activators, primary screen, cell-based, luminescence, luciferase reporter, human; Aryl hydrocarbon receptor (Homo sapiens), P35869; AHR-responsive luciferase reporter cells; activation, % at 5 µM; 2.5% of 320,000 active; AID 2796, 2010; in the data active means activation above about 47%
Target sequence (P35869 whole entry, looked up): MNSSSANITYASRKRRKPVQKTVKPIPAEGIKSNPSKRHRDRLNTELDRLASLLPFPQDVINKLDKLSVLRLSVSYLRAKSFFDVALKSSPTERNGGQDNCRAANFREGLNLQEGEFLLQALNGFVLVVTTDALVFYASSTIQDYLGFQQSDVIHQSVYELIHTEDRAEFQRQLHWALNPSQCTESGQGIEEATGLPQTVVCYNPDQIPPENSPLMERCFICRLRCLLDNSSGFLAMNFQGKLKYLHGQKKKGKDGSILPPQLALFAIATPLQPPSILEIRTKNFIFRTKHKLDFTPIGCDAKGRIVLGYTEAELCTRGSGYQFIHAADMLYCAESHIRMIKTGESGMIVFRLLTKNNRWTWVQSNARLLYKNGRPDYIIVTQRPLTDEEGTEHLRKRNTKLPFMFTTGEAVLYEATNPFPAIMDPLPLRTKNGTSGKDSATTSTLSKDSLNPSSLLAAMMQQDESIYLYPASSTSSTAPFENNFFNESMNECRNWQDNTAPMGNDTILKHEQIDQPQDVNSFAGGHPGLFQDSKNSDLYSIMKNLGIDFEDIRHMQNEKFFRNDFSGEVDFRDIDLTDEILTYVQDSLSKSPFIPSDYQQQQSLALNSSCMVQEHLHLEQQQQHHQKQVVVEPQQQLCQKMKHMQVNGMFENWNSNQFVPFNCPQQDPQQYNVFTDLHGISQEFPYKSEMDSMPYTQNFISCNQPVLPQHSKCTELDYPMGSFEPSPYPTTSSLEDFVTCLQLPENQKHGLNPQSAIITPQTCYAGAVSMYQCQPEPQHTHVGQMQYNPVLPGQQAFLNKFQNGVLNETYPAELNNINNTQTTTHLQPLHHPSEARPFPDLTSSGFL
Wnt act – Wnt/beta-catenin pathway activators, primary screen, cell-based, plate reader, single point; activation, % at 9.35 µM; 1.2% of 300,000 active; Wnt/beta-catenin reporter cell assay, activator; AID 743398, 2014; in the data active means activation above about 30%, passing the limit was not always enough; inconclusive means no clear call, values can overlap the other calls
FXN GAA850 act – FXN promoter activators, primary screen, cell-based, luciferase luminescence, HEK293 lucGAA850; HEK293 lucGAA850 FXN promoter luciferase reporter, 24 h; percent of 10 µM SAHA response; activation, % at 6 µM; 0.56% of 360,000 active;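 active means activation above the average of all compounds screened plus 3 SD, cutoff fixed separately per campaign, cut at about 7.5% in these data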
MITF act – activators of MITF-driven TRPM1 promoter reporter, primary screen, cell-based, SK-MEL-5, luciferase, single point; SK-MEL-5 TRPM1-promoter luciferase, 24 h; % of positive control, neutral wells = 0; activation, % at 12.5 µM; 0.75% of 300,000 active;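 active means mean activation of at least 80% with every replicate also reaching 80%; inconclusive means mean reaches 80% but some replicate falls short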
esBAF inh – Bmi1 luciferase reporter increase in mESCs, primary screen, esBAF inhibitor project, mouse ES cells, Bmi1 luciferase knock-in, single point; reporter increase, % at 12.5 µM; 24 h; 100% = twice the neutral-well signal; 2% of 350,000 active; AID 602393, 2012; in the data active means activation above about 40%; inconclusive means no clear call, values can overlap the other calls;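 further: a rise in the Bmi1 reporter signal indicates esBAF inhibition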
Hits are given with their value; . = inactive; ? = inconclusive; / = no result given. In the library only some 4.2% were active in any assay of this set; here they are far more common.

SMILES	AHR act	Wnt act	FXN GAA850 act	MITF act	esBAF inh
C[C@H](CO)N1C[C@H](C)[C@@H](CN(C)C(=O)Nc2cccc3ccccc23)Oc2c(NC(=O)Nc3cccc4ccccc34)cccc2C1=O	/	/	/	/	.
O=C(Nc1ccccc1)c1cc(C2CCCCN2S(=O)(=O)c2cccs2)on1 (stereo not given)	/	.	.	/	82
COC(=O)C(C)Sc1nc2c([nH]c3ccccc32)c(=O)n1C (stereo not given)	.	.	.	.	/
COc1ccc(CNC(=O)C[C@@H]2C[C@@H]3c4cc(NC(=O)CN(C)C)ccc4O[C@@H]3[C@H](CO)O2)cc1	/	/	/	/	.
COc1ccc(C#CC2=CC(=O)CC(C)(C)C2)cc1	/	.	.	/	45
Cc1cc(C)c2nc(/N=C(\N)NC(=O)Nc3ccccc3)nc(C)c2c1	70.3	.	.	.	/
Cc1noc(C)c1NC(=O)Nc1ccc2c(c1)C(=O)N([C@@H](C)CO)C[C@@H](C)[C@@H](CN(C)S(=O)(=O)c1ccccc1)OCCCC[C@H](C)O2	/	/	/	/	.
COc1ccc(C)cc1NC(=O)C(OC(=O)Cn1cnc2c1c(=O)n(C)c(=O)n2C)c1ccccc1 (stereo not given)	53	.	.	.	.
CC(=O)Nc1ccc2c(c1)C(=O)N(c1ccc(C)cc1)C2=O	.	.	.	.	.
C[C@@H]1CN([C@H](C)CO)S(=O)(=O)c2ccc(-c3ccccc3F)cc2O[C@H]1CN(C)C(=O)C1CC1	/	/	/	/	.
COc1ccc(CN2C(=O)CS/C2=N/N=C/c2ccccc2)cc1	.	.	.	/	/
CCCCOC(=O)Nc1nnc(/C=C/c2ccc(OC)cc2)s1	.	/	.	.	/
N#C/C(=C\c1ccc[nH]1)C(=O)Nc1ccccc1F	/	33	.	.	71
O=S(=O)(Nc1cccc(-c2nc3cccnc3s2)c1)c1ccc2c(c1)OCCO2	.	.	.	/	.
CCc1ccc(Nc2cc(C)nc3ncnn23)cc1	.	.	.	.	.
CC(=O)c1c(N2CCCC2)[nH]c(-c2ccccc2)nc1=S	.	.	.	.	/
O=C(COc1ccccc1)Nc1cccc(-c2ccc(N3CCOCC3)nn2)c1	.	?	.	85.9	.
CC(=O)c1ccc(NC(=O)Nc2ccc3c(c2)nc(C)n3C)cc1	.	.	.	85.0	/
COc1ccc(NC(=O)c2oc3ccccc3c2NC(=O)C2CC2)c(OC)c1	55	.	.	.	.
COCC(=O)Nc1ccc2c(c1)[C@H]1C[C@@H](CC(=O)NCc3cc(F)ccc3F)O[C@H](CO)[C@H]1O2	/	/	/	/	.
CC(C)NC(=O)Nc1cccc2c1O[C@@H](CN(C)Cc1ccc(-c3ccccc3)cc1)[C@@H](C)CN([C@H](C)CO)C2=O	/	/	/	/	.
O=C(C[C@@H]1C=C[C@@H](NC(=O)C2CCC2)[C@@H](CO)O1)NCCCN1CCOCC1	/	/	/	/	.
COc1ccc(NC(=O)Nc2ccc3c(c2)C(=O)N([C@@H](C)CO)C[C@H](C)[C@@H](CN(C)Cc2ccc(-c4ccccc4)cc2)O3)cc1	/	/	/	/	.
Cc1cc(C(=O)COc2ccccc2C(N)=O)c(C)n1C1CC1	.	39	.	.	/
OC(COc1ccc2ccccc2c1Br)Cn1ccnc1 (stereo not given)	70	/	.	.	.
SMILES	AHR act	Wnt act	FXN GAA850 act	MITF act	esBAF inh
O=C(Nc1ccc(N2CCCC2)cc1)c1ccccc1F	.	/	.	.	42
Cc1ccccc1NC(=O)C(=O)c1cn(C)c2ccccc12	.	.	.	.	56
CSc1ccc(/C=N/NC(=O)c2ccccc2Cl)cc1	.	.	.	.	79
O=C(O)c1ccc(/C=N/NC(=O)c2cc(-c3ccc4c5c(cccc35)CC4)n[nH]2)cc1	77.9	.	.	.	/
O=[N+]([O-])c1ccc(Cl)c(S(=O)(=O)Nc2cccc(S(=O)(=O)NC3=NCCC3)c2)c1	52	.	.	.	.
COc1ccc(-c2c3c(nc4sc(C(=O)Nc5ccccc5)c(N)c24)CCC3)cc1	.	35.5	.	.	53.0
Cc1cc(C)cc(NC(=O)Nc2cccnc2)c1	/	.	.	/	.
CC(=O)c1ccc(NC(=O)c2ccc(C)c(Br)c2)cc1	.	69.2	.	.	/
O=C(Nc1ccc2ccccc2c1)c1ccccc1[N+](=O)[O-]	/	.	.	.	51
O=S(=O)(Nc1nc2ccccc2nc1N1CCc2ccccc2C1)c1ccc(Cl)cc1	63	41	.	.	/
COc1ccccc1/C=C/C(=O)N1CCC(c2ccccc2)C1 (stereo not given)	66	/	.	.	/
O=C(CC1CC1)Nc1ccc2c(c1)[C@H]1C[C@H](CC(=O)NC3CCCC3)O[C@H](CO)[C@H]1O2	/	/	/	/	.
O=C(c1ccccc1)c1cc[n+]([O-])cc1	.	.	.	/	.
Cn1nnc(NC(=S)NC(=O)c2ccc(-c3ccc(Br)cc3)o2)n1	.	49	.	.	/
COc1cc2cc(CN(Cc3cccs3)C(=S)Nc3ccc(C)cc3)c(=O)[nH]c2cc1OC	50	/	.	.	/
COc1cccc(S(=O)(=O)N(C)C[C@H]2Oc3cc(C#CCN(C)C)ccc3S(=O)(=O)N([C@@H](C)CO)C[C@@H]2C)c1	/	/	/	/	.
CC(=O)c1sc2nc(-c3ccco3)ccc2c1N	.	.	.	/	/
CCCC(=O)N/C(N)=N/c1nc(C)c2ccccc2n1	59.7	.	.	.	.
Cc1ccc(S(=O)(=O)Nc2ccc3c(c2)C(=O)N([C@H](C)CO)C[C@@H](C)[C@H](CN(C)CC2CC2)OCCCC[C@@H](C)O3)cc1	/	/	/	/	.
NC(=O)c1cc2ccc(O)cc2oc1=NCc1ccccc1	.	.	.	.	45
Cc1cccc(NC(=O)c2ccccc2Br)n1	62	.	.	.	.
CCc1[nH]nc(C(=O)NC2CCCc3c2cnn3-c2cc(C)cc(C)c2)c1C (stereo not given)	.	.	.	.	66.2
Cc1cc([N+](=O)[O-])ccc1NC(=O)/C=C/c1cccs1	.	35.0	.	.	/
COc1ccccc1NC(=O)N[C@H]1CC[C@@H](CCNS(=O)(=O)c2ccc(Cl)cc2)O[C@H]1CO	/	/	/	/	.
NC(=O)N1N=C2/C(=C/c3ccccc3)CCCC2C1c1ccccc1 (stereo not given)	59	.	.	.	.
SMILES	AHR act	Wnt act	FXN GAA850 act	MITF act	esBAF inh
C/C=C/c1ccc([C@H]2[C@@H](CO)N(C(=O)C3CC3)[C@H]2CN(C)C(=O)C2CC2)cc1	/	/	/	/	.
O=C(CSc1ccc(-c2cccnc2)nn1)N1CCCc2ccccc21	48	.	/	/	/
O=C(Nc1ccc2ccccc2n1)c1ccccc1Cl	.	36	.	.	.
O=C(NNC(=S)Nc1ccccc1)c1ccc(O)cc1	.	56.7	.	?	77.8
O=C(NCc1ccc2c(c1)OCO2)NC12CC3CC(CC(C3)C1)C2	.	.	.	.	.
CSc1ccc(/C=N/Nc2cccc(C(=O)O)c2)cc1	/	/	9.1	.	/
O=C(c1ccc2ccccc2c1)N1CCc2ccccc21	.	.	.	.	64
COc1cccc(-c2cnc3c(c2)C(=O)N([C@H](C)CO)C[C@H](C)[C@H](CN(C)S(=O)(=O)c2cn(C)cn2)O3)c1	/	/	/	/	.
Cc1cccc(NC(=O)CC2Nc3cccc4cccc(c34)NC2=O)c1 (stereo not given)	75	.	.	.	/
